D3 ag = qHTS of D3 Dopamine Receptor Agonist: qHTS. 410,000 compounds, 0.58% hits. D(3) dopamine receptor (Homo sapiens), P35462. D3R DiscoveRx beta-arrestin cells, luminescence, 90 min. max activation, %; in the data active means max activation above about 30%
Target sequence (P35462 whole entry, looked up): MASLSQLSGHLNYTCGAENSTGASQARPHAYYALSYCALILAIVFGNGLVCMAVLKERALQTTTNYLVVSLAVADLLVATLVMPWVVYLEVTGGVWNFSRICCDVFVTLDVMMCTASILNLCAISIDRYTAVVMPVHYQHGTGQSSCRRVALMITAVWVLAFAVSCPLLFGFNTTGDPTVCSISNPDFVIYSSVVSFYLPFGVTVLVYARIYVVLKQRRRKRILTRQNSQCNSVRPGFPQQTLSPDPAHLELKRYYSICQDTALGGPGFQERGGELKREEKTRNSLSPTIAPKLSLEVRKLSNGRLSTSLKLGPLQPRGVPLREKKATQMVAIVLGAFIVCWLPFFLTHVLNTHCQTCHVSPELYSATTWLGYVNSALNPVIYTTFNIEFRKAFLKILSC
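Cells at 1500/well, incubated overnight, then treated with pinned compounds (dopamine as control) for 90 min at 37 degrees C. DiscoveRx reagent added for 30 - 60 minutes at room temperature; luminescence read.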
D1 antag = Antagonist of Human D 1 Dopamine Receptor: qHTS; D(1A) dopamine receptor (Homo sapiens), P21728; 360,000 compounds, 3.2% hits; activity change, negative = inhibition, % at 10 µM; AID 504652, 2011; HEK293 TREx D1 cells, calcium flux, dopamine EC80; stronger effect = lower value; in the data active means activity change below about -30%
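Calcium flux readout: force-coupled, inducible Hek293 Trex D1 line, cells induced overnight at 30 C with tetracycline, dye-loaded 30–90 min at RT. Antagonism scored against EC80 dopamine challenge given 180 s after compound.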
DRD3 antagonist = qHTS of D3 Dopamine Receptor Antagonist: qHTS; 360,000 compounds, 2.5% hits; D3R cells, DiscoveRx beta-arrestin luminescence, antagonist mode; stronger effect = lower value; max response, negative = inhibition, %; D(3) dopamine receptor (Homo sapiens), P35462; AID 652054, 2013; in the data active means max response below about -50%
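Cells expressing the human receptor were seeded at 1500 cells/well, incubated overnight at 37 degrees C in 5% CO2, then exposed to library compounds with dopamine controls for 90 minutes at 37 degrees C before luminescent detection.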
D1 potentiator = Potentiators of Human D1 Dopamine Receptor: qHTS. D(1A) dopamine receptor (Homo sapiens), P21728. HEK293 TREx D1 cells, calcium flux, dopamine EC20 potentiation. potentiation, % at 10 µM. 360,000 compounds, 0.036% hits. AID 504651, 2011; in the data active means potentiation above about 30%
D1 agonist = Allosteric Agonists of the Human D1 Dopamine Receptor: qHTS; 360,000 compounds, 1% hits; HEK293 T-REx D1 cells, calcium flux, agonist mode; AID 504660, 2011; activation, % at 2 µM; in the data active means activation above about 30%
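Inducible HEK293 T-REx D1 cells, force-coupled to calcium signalling, were plated at 4000 cells/well with tetracycline and held overnight at 30 C. After no-wash calcium dye loading, compound-evoked calcium rise over 180 s flagged agonists.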
Hits are given with their value; - = inactive; ? = inconclusive; . = no result shown. Most compounds without a hit are left out; they make up all but 6.1% or so of the library.

SMILES	D3 ag	D1 antag	DRD3 antagonist	D1 potentiator	D1 agonist
O=C(NNc1ccc([N+](=O)[O-])cc1)c1ccccc1Cl	-	-52	?	-	-
CCC(Oc1ccccc1)C(=O)N[C@@H]1C(=O)N2[C@@H]1SC(C)(C)[C@@H]2C(=O)O (some centres undefined)	-	.	.	.	.
Cc1ccc(C(=O)c2oc3ccccc3c2NC(=O)COc2ccccc2Cl)cc1	-	-	.	-	-
COc1ccc(C(=O)COC(=O)c2n[nH]c3ccccc23)c(OC)c1	-	-	-	-	-
Cc1cc(C(=O)N/N=C/c2cc(Cl)cc([N+](=O)[O-])c2O)c2ccccc2n1	-	-	-66	-	-
Cc1ccc(NC(=O)CN(C)C(=O)c2ccc(C(F)(F)F)cc2)cc1	-	-32	-	-	-
CC(Sc1nc(-c2ccccc2)c(C#N)c(=O)[nH]1)C(=O)Nc1ccc(F)cc1 (centres undefined)	-	-	.	-	-
O=C1N(Cc2cccc(Cl)c2)C[C@@H]2C[C@@H](c3ccc4nonc4c3)N3CCC[C@@]123	-	-36	-	-	-
CCOC(=O)c1ccc(N2CCCCC2)c(NS(=O)(=O)c2ccc(C)cc2)c1	-	-	-	-	-
CCCN(CCC)S(=O)(=O)c1ccc(C(=O)Nc2nnc(CSC)o2)cc1	-	-	-98.9	-	-
CCC1CCCCN1C(=O)CSc1nc(-c2ccc(OC)cc2)cc(C(F)(F)F)n1 (centres undefined)	-	-31.1	.	-	-
Cc1ccc(NC(=O)C(Cc2ccccc2)n2cccc2)c(C)c1 (centres undefined)	-	-	.	-	-
O=C(/C=C/c1cccs1)NC(=S)NNC(=O)Cc1cccs1	-	-	-80	-	-
c1ccc(OCCCCn2cnc3ccccc32)cc1	-	-	-	-	-
CCOC(=O)N1CCN(c2ccc(C(C)=O)cc2F)CC1	-	-	-	-	-
O=C(Nc1ccccc1N1CCOCC1)c1ccccc1NS(=O)(=O)c1ccc(F)cc1	-	-87	-	-	-
CCc1ccc(NC(=O)CN(c2cccc(C)c2)S(C)(=O)=O)cc1	34	-	-	-	-
Cc1cc(C)n(C(CC(=O)O)C(=O)O)n1 (centres undefined)	-	-	-	-	-
COc1cc(C)nc(NS(=O)(=O)c2ccccc2)n1	-	-37	-	-	-
Cc1ccc(C#CC[N+]2(CC#Cc3ccc(C)cc3)CCCCC2)cc1	-	-	-	-	-
Cc1ccc(NC(=O)C(=O)NCCN2CCN(C(=S)Nc3ccccc3)CC2)cc1	-	-34	-	-	-
Cc1ccc(-c2ccc(SCC(=O)NC3CCCC3)nn2)cc1	-	-31	-	-	-
Cc1nn(-c2ccccc2)c2c1C(=O)N(c1ccccc1)C(=O)C(C)(C)C2	-	-39.6	-	-	-
CCOC(=O)[C@]12CCCC=C1N(Cc1ccc3c(c1)OCO3)C(=O)[C@H](CC(=O)NCCCCc1ccccc1)C2	-	.	-50.7	.	.
CCOc1ccc(C(=O)COC(=O)c2cccc(-n3cnnn3)c2)cc1	-	-	-	-	-
SMILES	D3 ag	D1 antag	DRD3 antagonist	D1 potentiator	D1 agonist
COc1ccccc1N1CCN(C(=O)CN2C(=O)COc3ccc(S(=O)(=O)N4CCC(C)CC4)cc32)CC1	-	-	.	-	-
CC(=O)Nc1ccc(S(=O)(=O)Nc2nc3ccccc3nc2Nc2ccc3ccccc3c2)cc1	-	-	-	-	-
COc1ccc(C(CNC(=O)c2ccc3c(c2)OCCO3)N(C)C)cc1 (centres undefined)	-	-	?	-	-
COC1CCCN(C(=O)c2ccc(OC3CCN(CCc4ccccc4)CC3)cc2)C1 (centres undefined)	-	-	-54.8	-	-
CC(C)(C)c1ccc(C(=O)N2CCC2(C)C(=O)Nc2ccc3nc[nH]c3c2)cc1 (centres undefined)	-	.	-	.	.
CC(C)=CC(O)C/C(C)=C/COc1ccc2ccc(=O)oc2c1 (centres undefined)	-	-	-	-	-
O=C1C(=O)N(C2CCN(S(=O)(=O)c3ccccc3)CC2)CCN1Cc1ccccc1	-	-	.	-	-
Cc1ccc(C(=O)CC2(O)C(=O)N(Cc3ccccc3Cl)c3ccccc32)o1 (centres undefined)	-	-31	-	-	-
O=C(Nc1ccccc1Oc1ccccc1)c1cc([N+](=O)[O-])ccc1Cl	-	-	-	-	-
Cc1ccc(N(C(=O)c2csnn2)C(C(=O)NC2CCCCC2)c2ccncc2)c(C)c1 (centres undefined)	-	-	-	-	-
